Counter-ions that a name gives are not always drawn. ± gives the standard deviation of the averaged measurements.

For this assay, the system named is Saccharomyces cerevisiae BY4741 SeMeCo community. Nature of the assay: mean cell size (pixel area) (pixels); higher = larger cells. The settings on record: 10 µM; 24 h; SM minimal medium. In outline:
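Plates of 384 wells were acoustically predosed with drug at a final 10 µM in SM medium, and 70 µl of a Saccharomyces cerevisiae BY4741 preculture diluted from OD600 = 1.0 to OD600 = 0.3 was added for 24 h. The yeast formed a four-plasmid fluorescent community in which each plasmid complements one auxotrophy and carries a fluorescent marker. Fixed cells were imaged by automated confocal microscopy and analysed in Harmony for mean cell pixel area per well. Values are means of 3 replicates. Same SeMeCo high-content imaging drug screen: Selleck FDA-approved drugs at 10 µM, 24 h in SM medium, 384-well plates, 3 replicates.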
With `OCc1ccccc1O[C@@H]1O[C@H](CO)[C@@H](O)[C@H](O)[C@H]1O` [Salicin], the mean cell size was 12.4 ± 0.14. In the case of `O=C(O)c1cc(/N=N/c2ccc(O)c(C(=O)O)c2)ccc1O` [Olsalazine Sodium] it was 12.63 ± 0.099; in that of `CN(Cc1ccc(C(C)(C)C)cc1)Cc1cccc2ccccc12` [Butenafine HCl], 12.2 ± 0.22. The molecule `Cc1nc2n(c(=O)c1CCN1CCC(c3noc4cc(F)ccc34)CC1)CCCC2` [Risperidone] displayed a mean cell size of 12.3 ± 0.18. `OCCN(CCO)c1nc(N2CCCCC2)c2nc(N(CCO)CCO)nc(N3CCCCC3)c2n1` [Dipyridamole] yielded a mean cell size of 12.5 ± 0.14.

For the molecule `CC[C@@H]1C(=O)OC[C@@H]1Cc1cncn1C` [Pilocarpine HCl], the mean cell size amounted to 12.7 ± 0.26.

The molecule `C[N+]1(C)[C@@H]2CC[C@H]1C[C@@H](OC(=O)C(O)c1ccccc1)C2` (stereo not given in full) [Homatropine Methylbromide] yielded a mean cell size of 12.4 ± 0.32.

On to `CC(=O)N[C@H]1[C@H]([C@H](O)[C@H](O)CO)OC(C(=O)O)=C[C@@H]1NC(=N)N` [Zanamivir], for which the mean cell size was determined as 11.9 ± 0.17. In the case of `NC(CO)(CO)CO` [Trometamol] it was 12.2 ± 0.18; in that of `Cc1ccc(O)c([C@H](CCN(C(C)C)C(C)C)c2ccccc2)c1` [Tolterodine tartrate], 12.36 ± 0.069.

Molecule `COc1cc2c(cc1OC)[C@@H]1Cc3ccc(OC)c(OC)c3CN1CC2` [Rotundine] displayed a mean cell size of 12.5 ± 0.15. In the case of `CCCCN(CCCC)CC(O)c1cc(Cl)cc2c1-c1ccc(Cl)cc1/C2=C/c1ccc(Cl)cc1` (stereo not given) [Lumefantrine] it was 12.4 ± 0.14; in that of `Nc1nc(O)c2ncn(CCC(CO)CO)c2n1` [Penciclovir], 12.4 ± 0.4; in that of `CN[C@H]1CC[C@@H](c2ccc(Cl)c(Cl)c2)c2ccccc21` [Sertraline HCl], 12.4 ± 0.056. `C=CC[C@@H]1/C=C(\C)C[C@H](C)C[C@H](OC)[C@H]2O[C@@](O)(C(=O)C(=O)N3CCCC[C@H]3C(=O)O[C@H](/C(C)=C/[C@@H]3CC[C@@H](O)[C@H](OC)C3)[C@H](C)[C@@H](O)CC1=O)[C@H](C)C[C@@H]2OC` [Tacrolimus (FK506)] displayed a mean cell size of 12.02 ± 0.1. Molecule `CN(C)CCc1c[nH]c2ccc(C[C@H]3COC(=O)N3)cc12` [Zolmitriptan] showed a mean cell size of 12.5 ± 0.18. Molecule `CCCc1nc(C)c2c(=O)nc(-c3cc(S(=O)(=O)N4CCN(CC)CC4)ccc3OCC)[nH]n12` [Vardenafil HCl Trihydrate] came in with a mean cell size of 12.53 ± 0.092. `CCC[C@@H]1C[C@@H](C(=O)N[C@@H]([C@H]2O[C@H](SC)[C@H](OP(=O)(O)O)[C@@H](O)[C@H]2O)[C@H](C)Cl)N(C)C1` [Clindamycin Phosphate]: the mean cell size was found to be 12 ± 0.22. Molecule `O=C1CN(/N=C/c2ccc(-c3ccc([N+](=O)[O-])cc3)o2)C(=O)N1` [Dantrolene sodium] showed a mean cell size of 12.4 ± 0.18. In the case of `CO/N=C(\C(=O)N[C@@H]1C(=O)N2C(C(=O)O)=C(Cn3ccc(=N)n3CCO)CS[C@H]12)c1csc(N)n1` [Cefoselis Sulfate] it was 12.3 ± 0.24; in that of `COC(=O)C1=C(C)NC(C)=C(C(=O)OCCN2CCN(C(c3ccccc3)c3ccccc3)CC2)C1c1cccc([N+](=O)[O-])c1` (stereo not given) [Manidipine], 12 ± 0.18; in that of `COc1ccccc1N1CCN(CCCNc2cc(=O)n(C)c(=O)n2C)CC1` [Urapidil HCl], 12.49 ± 0.088.

In the case of `CC[N+](CC)(CC)CC` [Tetraethylammonium bromide], the mean cell size came out at 12.27 ± 0.094. Take `CONC(=O)Nc1ccc(-c2sc3c(c2CN(C)C)c(=O)n(-c2ccc(OC)nn2)c(=O)n3Cc2c(F)cccc2F)cc1` [Relugolix]: the mean cell size was found to be 12.2 ± 0.23. In turn, `Cc1cnc(NC(=O)C2=C(O)c3ccccc3S(=O)(=O)N2C)s1` [Meloxicam] displayed a mean cell size of 12.77 ± 0.087. With `Nc1ccc2cc3ccc(N)cc3nc2c1` [Proflavine Hemisulfate] the figure was 12.06 ± 0.0063. Molecule `COC(=O)C1=C(C)NC(C)=C(C(=O)OCCN(C)Cc2ccccc2)C1c1cccc([N+](=O)[O-])c1` (stereo not given) [Nicardipine HCl] showed a mean cell size of 12.4 ± 0.28. Take `CCCCN1CCCCC1C(=O)Nc1c(C)cccc1C` (stereo not given) [Bupivacaine HCl]: the mean cell size was found to be 12.48 ± 0.1.

Consider `CN(C)[C@@H]1C(O)=C(C(N)=O)C(=O)[C@@]2(O)C(O)=C3C(=O)c4c(O)cccc4[C@@](C)(O)[C@H]3[C@H](O)[C@@H]12` [Oxytetracycline Dihydrate], for which the mean cell size stood at 12.6 ± 0.18. With `CCN(CC)CCOCCOC(=O)C1(c2ccccc2)CCCC1` [Pentoxyverine Citrate] the figure was 12.5 ± 0.13; with `Cc1ccnc(NS(=O)(=O)c2ccc(N)cc2)n1` [Sulfamerazine], 12.5 ± 0.16; with `CC1(C)S[C@@H]2[C@H](NC(=O)[C@H](NC(=O)N3CCNC3=O)c3ccccc3)C(=O)N2[C@H]1C(=O)O` [Azlocillin sodium salt], 12.4 ± 0.27. Turning to `NC(=O)OCC(COC(N)=O)c1ccccc1` [Felbamate], the mean cell size came out at 12.33 ± 0.12. Molecule `O=C(O)Cc1ccccc1Nc1c(Cl)cccc1Cl` [Diclofenac Sodium] returned a mean cell size of 12.7 ± 0.18. In the case of `CN[C@H](CC(C)C)C(=O)N[C@H]1C(=O)N[C@@H](CC(N)=O)C(=O)N[C@H]2C(=O)N[C@H]3C(=O)N[C@H](C(=O)N[C@H](C(=O)O)c4cc(O)cc(O)c4-c4cc3ccc4O)[C@H](O)c3ccc(c(Cl)c3)Oc3cc2cc(c3O[C@@H]2O[C@H](CO)[C@@H](O)[C@H](O)[C@H]2O[C@H]2C[C@](C)(N)[C@H](O)[C@H](C)O2)Oc2ccc(cc2Cl)[C@H]1O` [Vancomycin HCl] it was 12.1 ± 0.11; in that of `CCN(CC)CCOC(=O)c1ccc(N)cc1` [Procaine HCl], 12.5 ± 0.25; in that of `O=C1CC2(CCCC2)CC(=O)N1CCCCN1CCN(c2ncccn2)CC1` [Buspirone HCl], 12.4 ± 0.25.

Regarding `CCC(C)(Oc1ccc(C2(c3ccc(OC(C)(CC)C(=O)O)cc3)CCCCC2)cc1)C(=O)O` (stereo not given) [Clinofibrate], the mean cell size amounted to 13.24 ± 0.13.

Take `CC(C)NC(=N)NC(=N)Nc1ccc(Cl)cc1` [Proguanil]: the mean cell size turned out to be 12.3 ± 0.13. Turning to `COc1cc(C(C)=O)ccc1OCCCN1CCC(c2noc3cc(F)ccc23)CC1` [Iloperidone], the mean cell size came to 12.4 ± 0.16.

Values taken from the supplement of paper PMC8975748.
